# Assay outcomes deposited in PubChem BioAssay by National Center for Advancing Translational Sciences (NCATS).
# Only some compounds are listed: those with a hit (about 3.3% of all), similar ones and a draw of the others.
# AmpC detergent – blocks E. coli AmpC beta-lactamase in detergent assay | AID 485294 | Potency, µM (series often up to 114 µM), for the others: at the highest dose activity change, negative = inhibition, actives largely listed as inhibitors | 370,000 tested, 0.041% active | AmpC hydrolysis of nitrocefin, absorbance 480 nm, 0.01% Triton;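 also: 0% = no-compound wells and -100% = no-enzyme wells; nearly all actives have a fitted effect of over 25% in size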
# Target sequence (P00811 whole entry, looked up): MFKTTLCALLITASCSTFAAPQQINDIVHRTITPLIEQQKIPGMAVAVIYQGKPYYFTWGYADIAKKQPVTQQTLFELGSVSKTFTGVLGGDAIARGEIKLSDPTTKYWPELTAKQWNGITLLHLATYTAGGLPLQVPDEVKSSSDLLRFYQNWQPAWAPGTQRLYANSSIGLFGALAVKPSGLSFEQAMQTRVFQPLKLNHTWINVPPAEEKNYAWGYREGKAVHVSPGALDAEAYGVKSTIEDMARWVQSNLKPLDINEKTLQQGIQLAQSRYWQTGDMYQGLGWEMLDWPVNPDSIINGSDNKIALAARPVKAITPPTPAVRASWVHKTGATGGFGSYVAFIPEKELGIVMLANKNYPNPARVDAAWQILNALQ
#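 20 mM phosphate pH 7.0 + 0.01% (detergent screen) or 0.0001% Triton X-100; 5.3 nM AmpC reagent; cpd preinc 15 min RT; nitrocefin (800 uM stock) to start; A480 q20 s × 4 min; Activity was normalised to no-enzyme and no-compound control wells.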
# Sm TGR block – S. mansoni TGR enzyme inhibition; Q962Y6; Potency, µM (highest dose often 114 µM), for inactives: at the top dose activity change, negative = inhibition, actives largely listed as inhibitors; AID 485364; 360,000 tested, 3% active; purified TGR, DTNB reduction, TNB absorbance 405 nm; also: nearly all actives have a fitted effect of over 60% in size
#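 TGR 20 nM + NADPH 100 uM (dispensed conc.), cpd preinc 15 min RT; start with NADPH (500 uM addition) then DTNB (15 mM addition). Kinetic TNB absorbance, 405 nm filter. Four-parameter Hill fit across titration.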
# AmpC no deterg – AmpC beta-lactamase inhibition without detergent; P00811; AmpC nitrocefin hydrolysis, absorbance 480 nm, 0.0001% Triton; Potency, µM (top dose mostly 57.1 µM), without a hit: at the highest dose activity change, negative = inhibition, usual class: inhibitors; 330,000 tested, 0.52% active; AID 485341;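 also: plate controls were no compound for no effect and no enzyme for full effect; nearly all actives have a fitted effect of over 20% in size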
#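 20 mM phosphate pH 7.0 + 0.01% (detergent screen) or 0.0001% Triton X-100; 5.3 nM AmpC reagent; cpd preinc 15 min RT; nitrocefin (800 uM stock) to start; A480 q20 s × 4 min; Activity was normalised to no-enzyme and no-compound control wells.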
# * = called active by the depositor; ? = inconclusive; . = no result shown; [ ] = dose if it differs, or a comment. Calls follow the shape of the dose curve; as a rule, active = well fitted curve in the direction sought with a large enough effect; inconclusive = small, poorly fitted or top-dose-only effect, or another doubt; inactive = no such curve, though single readings can be large; an effect the other way counts as inactive or inconclusive. Unless noted, % is scaled to controls: 0 for no effect and ±100 for the full control effect; potency is read from the fitted curve at half-maximal effect.
SMILES,AmpC detergent,Sm TGR block,AmpC no deterg
Cc1noc(NS(=O)(=O)c2ccc(NC(=O)C(C)C)cc2)c1C,3%,25µM*,-9%
CN(Cc1ccccc1)S(=O)(=O)c1ccc2c(c1)CCC(=O)N2,?,0%,-22%
COc1cc(/C=C/C(=O)OCC(=O)N2c3ccccc3NC(=O)C2(C)C)cc(OC)c1OC,4%,-2%,17%
CCCCn1c(SCC(=O)NCc2ccccc2)nc2ccc(N3CCOCC3)cc2c1=O,-14%,-10%,-6%
CCc1ccc2oc(C(=O)NCC(c3ccc(OC)cc3)N3CCCCC3)c(C)c2c1 (stereo not given),7%,-3%,-5%
O=C1CN(C(=O)c2ccccc2F)C(c2ccccc2)c2cc(Cl)ccc2N1 (stereo not given),1%,3%,-48%
CC(c1ccccc1)C1C(C#N)=C(N)OC2=C1C(=O)CC(C)(C)C2 (stereo not given),-3%,-26%,-16%
CC(C)(C)N1C(=O)c2ccc(C(=O)Nc3cc(C(=O)O)cc(C(=O)O)c3)cc2C1=O,?,3%,-12%
O=C(N/N=C/C(Cl)=C/c1ccc([N+](=O)[O-])cc1)C(=O)Nc1ccc(C(=O)O)cc1,0%,?,-23%
Cc1ccc(OC[C@H](O)[C@H](C)NC(C)C)c2c1CCC2,-2%,-19%,-4%
NC(=O)CSc1nnc(-c2ccccn2)n1Cc1ccco1,-3%,-11%,-19%
O=C(CNC(=S)NC(=O)c1cccc([N+](=O)[O-])c1)c1ccccc1,-8%,-11%,13µM*
CCOC(=O)/C=C(\C)Sc1cc(O)c2ccccc2c1O,-8%,0.79µM*,-54%
CCN(C[C@H]1N[C@@](CC)(C(=O)OC)[C@H]2C(=O)N(C)C(=O)[C@@H]12)C(=O)Nc1ccc(C)cc1,.,.,-1%
CCCC[C@]12Cc3cc(C#N)ccc3C(O1)c1c(c3cc(F)ccc3oc1=O)O2,?,-33%[22.9 µM],-38%[11.4 µM]
Cc1ccc(-n2c(C)cc(/C=C3/C(=O)NC(=O)N(Cc4ccco4)C3=O)c2C)cc1,?,-33%,-56%
N#CCCN(C(=O)COC(=O)CCc1nc2ccccc2c(=O)[nH]1)c1ccc(F)cc1,-3%,0%,1%
O=C(O)C1(c2ccccc2)CCN(S(=O)(=O)c2ccc(Cl)cc2)CC1,-12%,0%,-24%
CCCCN1C(=O)/C(=C/C=C2\Oc3ccccc3N2CC)SC1=S,3%,-7%,-17%
CCOC(=O)c1sc(NC(=O)Cn2nnc3sc4c(c3c2=O)CCC(C(C)(C)C)C4)nc1C (stereo not given),-10%,-21%,3.5µM*
Cc1ccc(-c2nnnn2-c2ccc(C)cc2)cc1,-7%,10%,-23%
CC(C)CN1C(=O)/C(=C/c2cccs2)NC1=S,-7%,-10%,-25%
O=C(C1=C[C@H](c2ccc(Br)cc2)C[C@H](OCc2ccc(CO)cc2)O1)N1CCOCC1,1%,-35%,159%
O=C(C1=C(O)C(=O)N(CCN2CCOCC2)C1c1cccc(O)c1)c1cc2ccccc2o1 (stereo not given),2%,?,-23%
COc1ccc(N2C(=O)CC(Sc3n[nH]c(-c4ccccc4)n3)C2=O)cc1 (stereo not given),-4%,0.32µM*,14%
SMILES,AmpC detergent,Sm TGR block,AmpC no deterg
C=CCN1C(=O)NC(=O)/C(=C/C=C/c2ccccc2)C1=O,5%,10µM*,-28%
CCc1ccccc1-n1c(N)c(C(=O)OC)c2nc3ccccc3nc21,0%,-1%,.
CC1Cc2cc(/C(O)=C3/C(=O)C(=O)N(Cc4ccco4)C3c3cccs3)ccc2O1 (stereo not given),1%,35µM*,-26%
COc1cc(OC)cc(C(=O)NC(=S)Nc2ccc(Cl)c(C(=O)O)c2)c1,0%,22µM*,-21%
O=C1/C(=C\c2ccc(O)c(O)c2)SC(=S)N1Cc1ccccc1,-5%,-27%,11µM*
COc1cc(CN(C(=O)c2cccc(C)c2)c2ccccn2)cc(OC)c1OC,18%,-1%,.
Cc1ccc(C)n1-c1ccc(-c2ccnc(N)n2)cc1,?,25µM*,16%
Cc1ccc(C(=O)OCc2nc3ccsc3c(=O)[nH]2)o1,?,-17%,-22%
Cc1ccc2c(CC(=O)Nc3cccc(Cl)c3C)coc2c1,15%,13%,.
O=C(NCCCCc1ccccc1)c1cccc(Br)c1,-3%,-2%,-12%
O=C(O)C1(c2ccccc2)CCN(S(=O)(=O)c2ccc(Br)cc2)CC1,?,89µM*,-17%
N#Cc1ccc(/C=N/NC(=S)Nc2ccc(S(=O)(=O)N3CCOCC3)cc2)cc1,-11%,-4%,-27%
Cc1nc2nc(-c3cccnc3)nn2c(C)c1Cl,-4%,-4%,-21%
Cc1cccc(N=C2NC(=O)/C(=C/C=C/c3ccco3)S2)c1C,-3%,10µM*,32µM*
OCCN1CCN(Cc2cc(Cl)c3cccnc3c2O)CC1,-11%,45µM*,-3%
COc1cccc(NC(=S)Nc2cccnc2)c1,-9%,40µM*,-18%
COc1ccc(N2C(=O)[C@@H]3[C@H](C2=O)[C@H]2c4ccccc4C=CN2[C@@H]3C(C)=O)cc1,-4%,40µM*,-13%
CCCN(CC(=O)Nc1ccccc1C)C(=O)COc1c(C)cccc1C,?,-6%,3%
COC(=O)C1=C(C)N(C)C(=O)NC1c1c(OC)ccc2ccccc12 (stereo not given),-8%,-2%,2%
O=C1C(Cl)=C(Nc2ccccc2)C(=O)c2ccccc21,-12%,1µM*,-12%
O=C(Nc1ccccc1)c1cccc(S(=O)(=O)NCc2ccco2)c1,4%,2%,-31%
C=CCn1c(=NC(=O)C2CCCCC2)sc2cc(NC(C)=O)ccc21,?,1%,4µM*
COc1ccc(CCNC(=O)c2c[nH]n3c(=O)c(Cc4ccccc4Cl)c(C)nc23)cc1OC,3%,33%,.
Cc1cc(C)c(Cn2c(=O)n(CCCCC(=O)NCc3ccccc3Cl)c(=O)c3ccccc32)c(C)c1,-3%,-1%,.
CCOc1c(O)ccc(/C=C2\SC(=S)NC2=O)c1[N+](=O)[O-],3%,.,-30%
SMILES,AmpC detergent,Sm TGR block,AmpC no deterg
CCC(=O)NC(c1ccc(C)cc1)c1cc(Cl)c2cccnc2c1O (stereo not given),.,.,-16%
Cc1ccc(NC(=O)c2cc(C(=O)c3cc(Cl)ccc3O)cn(-c3ccc(C)cc3)c2=O)cc1,-6%,-1%,3.2µM*
COCc1ccc([C@@H]2C[C@H]3CN(Cc4cccnc4)C(=O)[C@]34CCCN24)o1,13%,45µM*,63%
O=C(Nc1cccc(S(=O)(=O)NC2=NCCCCC2)c1)c1cc(-c2ccccc2)nc2ccccc12,2%,1%,-29%
Cc1ccccc1C(=O)NC1CC2CCC(C1)N2Cc1ccccc1 (stereo not given),-4%,9%,-39%
CC(C)(C)OC(=O)NCCc1nnc(SCc2ccccc2Cl)o1,-10%,-27%,46%
